Screening data deposited in PubChem BioAssay by National Center for Advancing Translational Sciences (NCATS).
Only some compounds are listed: those with a hit (about 21% of all), similar ones and a draw of the others.
NS1 inh: blocks influenza NS1 protein function | AID 2326 | Potency, µM (highest dose often 46.1 µM) | 270,000 tested, 0.4% active; further: actives are rising curves; nearly all actives have a fitted effect of over 50% in size
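Recovery from NS1-induced slow growth read by OD600 in budding yeast switched to galactose assay medium (pH 6.0, -URA) at 1:100 dilution. Compound 23 nl per well; the matching strain lacking NS1 serves as control.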
Pf growth 96h: P. falciparum growth inhibition at 96 hour, primary screen for plastid delayed-death inhibitors | P. falciparum luciferase reporter growth, 96 h | Potency, µM (top dose mostly 28.7 µM), actives largely listed as inhibitors | 320,000 tested, 6.9% active; active means well fitted inhibition curve with a large enough effect; inconclusive means small, poorly fitted or top-dose-only effect, or another doubt; inactive means no such curve, though single readings can be large or run the other way
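Cell-based qHTS: luciferase-tagged P. falciparum in erythrocytes (2% hematocrit, 0.05% parasitemia final) incubated with compounds for 96 hours, 37 C, 5% CO2; luciferase detection reagent then added and luminescence measured.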
CHX counter: counter-screen for Shiga toxin inhibitors: cycloheximide protein synthesis inhibition | cell reporter, cycloheximide protein synthesis inhibition counterscreen | max response, % | 300,000 tested, 12% active | AID 2314; in the data active means max response mostly above about 13%, no sharp cut-off; inactive means mostly below about 14%; further: read at 38.3 µM for the half of the compounds with a filed dose
Shiga inhibitor: inhibitors of Shiga toxin in Vero cells; Vero cells, Shiga toxin protein synthesis inhibition reporter; inhibition, % at 38.7 µM; 290,000 tested, 9.2% active; in the data active means inhibition mostly above about 28%, no sharp cut-off; inactive means mostly below about 43%
Pf growth 48h: inhibits P. falciparum growth in the first generation, 48 h; 310,000 tested, 5.9% active; P. falciparum luciferase growth in erythrocytes, 48 h; Potency, µM (highest dose often 28.7 µM), actives largely listed as inhibitors; active means well fitted inhibition curve with a large enough effect; inconclusive means small, poorly fitted or top-dose-only effect, or another doubt; inactive means no such curve, though single readings can be large or run the other way
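Compounds are pin-transferred into medium, infected erythrocytes (2% hematocrit, 0.1% parasitemia final) are added, and plates sit one parasite generation at 37 C in 5% CO2. Detection reagent is then added and luminescence measured.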
SARS PLP yeast: SARS-CoV PLP inhibition in yeast | S. cerevisiae expressing SARS-CoV PLpro, growth rescue | Potency, µM (doses to about 32.9 µM), hits mostly activators | 330,000 tested, 0.19% active; further: nearly all actives have a fitted effect of over 55% in size
Each line names hits and unclear results; the compound was inactive in the other large screens. Unless noted, the call rests on the fitted dose curve.

CCc1ccc(-c2nc(CS(=O)CC(=O)NCc3ccccc3)c(C)o2)cc1 (stereo not given)	none
O=C(c1ccco1)[C@@H]1[C@@H]2C(=O)N(c3ccc(F)cc3)C(=O)[C@@H]2[C@H]2C=Cc3ccccc3N21	NS1 inh inconclusive, Pf growth 96h 3.7µM, Pf growth 48h inconclusive
CCOC(=O)Nc1cccc(Nc2ccccc2)c1	none (no result: Pf growth 96h)
O=C1C(=O)N(c2nccs2)C(c2ccccc2F)/C1=C(\O)c1ccc2c(c1)OCCO2 (stereo not given)	CHX counter 32
CCC(=O)Nc1ccc(NC(=O)c2ccccc2)nc1	CHX counter 24.9, Shiga inhibitor 70.4
Cc1ccc(NC(=O)COC(=O)COc2cccc3c2OC(C)(C)C3)c(C)c1	none (no result: NS1 inh, CHX counter, Shiga inhibitor)
N#CCC(=O)N/N=C/c1c(-c2ccccc2)n(-c2ccccc2)c2ccccc12	Pf growth 96h inconclusive, Pf growth 48h 9.3µM
COc1ccc(Cl)cc1NC(=S)N1CC(C)OC(C)C1 (stereo not given)	Pf growth 48h inconclusive
Nc1c(C(=O)Nc2ccccc2F)sc2nc(-c3cccnc3)ccc12	none
O=C(Nc1ccc2ccccc2c1)c1cnccn1	CHX counter 29, Shiga inhibitor 85
Cc1ccc(OCC(=O)N/N=C/c2cccn2C)cc1	none
CCOc1ccccc1Nc1cc(C)c2cccc(C)c2n1	none (no result: Shiga inhibitor)
CC/C(=N\NC(=O)c1ccccc1O)c1c(O)n(C2CCCCC2)c(=O)[nH]c1=O	Pf growth 96h 12µM, CHX counter 23, Shiga inhibitor 52, Pf growth 48h inconclusive
COc1ccc(-c2csc(Nc3ncccn3)n2)cc1C	CHX counter 31, Shiga inhibitor 48
CCN(CC)S(=O)(=O)c1cc(NC(=O)C2CCN(c3ncnc4sc(C)c(C)c34)CC2)ccc1Cl	Pf growth 96h 5.2µM, Pf growth 48h 12µM (no result: NS1 inh, CHX counter, Shiga inhibitor)
Cc1nn(Cc2ccccc2Cl)c(C)c1NC(=O)CCCn1nc([N+](=O)[O-])c(Cl)c1C	Pf growth 96h 4.7µM, SARS PLP yeast inconclusive
Cc1ccc(N2CCN(C(=S)c3ccc(N(C)C)cc3)CC2)cc1	CHX counter 58.7, Shiga inhibitor active, Pf growth 48h inconclusive
CC(C)(C)NC(=O)Cn1c(-c2nonc2N)nc2ccccc21	none
O=C(Nc1ccc(CN2CCS(=O)(=O)CC2)cc1)c1ccc(F)cc1	none
NNC(=O)c1nc[nH]c1C(=O)Nc1ccccc1	NS1 inh inconclusive, Pf growth 96h 10µM, CHX counter 14, Shiga inhibitor 22
CC(=O)c1cccc(N2C(=NC(=O)C3CCCCC3)SC3CS(=O)(=O)CC32)c1 (stereo not given)	none
COc1ccc2[nH]c(C(=O)Nc3ccc(C)c(F)c3)cc2c1	CHX counter 35.8, Shiga inhibitor 69.5
CCSc1ncnc2c1sc1nc3c(cc12)COC(C)(C)C3	CHX counter 19
O=C(CCC1N=C2c3ccccc3N=C(SCc3ccc(Cl)cc3)N2C1=O)NCc1ccco1 (stereo not given)	Pf growth 48h inconclusive
CCN1CCN(c2ncnc3c2oc2nc(C(C)C)c4c(c23)CCC4)CC1	Pf growth 96h 3.3µM
Cn1c(=O)c2c(nc(SCC(=O)Nc3ccccc3)n2C)n(C)c1=O	none
N#Cc1c(Nc2ccccc2)c(C=NCCN2CCOCC2)c[nH]c1=O	Pf growth 96h 9.3µM
CCCN(CC1CC1)C(=O)COC(=O)c1oc2c(F)cccc2c1C	Pf growth 96h inconclusive, Pf growth 48h inconclusive (no result: NS1 inh, CHX counter, Shiga inhibitor)
Fc1ccccc1/C=N/Nc1ncnc2nc[nH]c12	CHX counter 49, Shiga inhibitor 139
CCOc1ccccc1OCC(=O)Nc1cc(C)on1	none (no result: NS1 inh, Pf growth 96h, CHX counter, Shiga inhibitor, Pf growth 48h)
CCOc1ccccc1NC(=O)CCSc1nc2n[nH]c(C)c2c(=N)n1-c1ccccc1Cl	Pf growth 48h 12µM
O=C1OC[C@@H]2CCCN2C(=O)[C@@H](CC(=O)N(CCO)Cc2ccccc2)C/C=C\C[C@H]1Cc1ccc(F)cc1	none (no result: NS1 inh, Pf growth 96h, CHX counter, Shiga inhibitor, Pf growth 48h)
CN(C)CCNc1oc(COc2ccc(Cl)cc2Cl)nc1C#N	Pf growth 96h inconclusive
O=S(=O)(c1ccccc1)c1cnc(-c2ccccc2)nc1N1CCCC1	none
Cc1ccc([N+](=O)[O-])cc1NC(=O)CNC1CCCCC1	Pf growth 48h 12µM
C/C(=N\N1CCN(c2ccc(Cl)cc2)CC1)c1cccc([N+](=O)[O-])c1	none
CC(=O)Nc1ccc(-c2csc(N3CCC(C(N)=O)CC3)n2)cc1	Pf growth 48h inconclusive (no result: NS1 inh, CHX counter, Shiga inhibitor, SARS PLP yeast)
CCc1nnc(NC(=O)c2nc(S(=O)(=O)Cc3ccc(C)cc3)ncc2Cl)s1	Pf growth 96h inconclusive, CHX counter 57, Shiga inhibitor 78
C[C@@]12C(=O)N(CCO)CC(=O)N1[C@H](/C=C/c1ccccc1)[C@@H]1C(=O)N(c3ccccc3)C(=O)[C@@H]12	none
CCC(=O)Nc1ccc(Nc2nc(C)c([N+](=O)[O-])c(Nc3ccc(NC(=O)CC)cc3)n2)cc1	Pf growth 48h inconclusive
COC1CC2CCC(C)[C@](O)(O2)C(=O)C(=O)N2CCCCC2C(=O)OC(C(C)CC2CCC(O)C(OC)C2)CC(=O)C(C)/C=C(/C)C(O)C(OC)C(=O)C(C)CC(C)C=CC=C/C=C\1C (stereo not given in full)	Pf growth 96h 1.9µM, Pf growth 48h 3.79µM (no result: NS1 inh, CHX counter, Shiga inhibitor, SARS PLP yeast)
Cc1cc(N/N=C/c2ccccc2Br)nc2ccccc12	CHX counter 42, Shiga inhibitor 75, Pf growth 48h inconclusive
Cc1ccccc1NC(=O)c1cccc(C(F)(F)F)c1	none
Cc1ccc(-n2nc(C)c3c(C)cc(=O)[nH]c32)cc1	CHX counter 21 (no result: Pf growth 96h)
COc1ccc(C(=O)NCCS(=O)(=O)NCc2ccc(F)cc2)cc1	none (no result: NS1 inh, CHX counter, Shiga inhibitor)
CC(C)C[C@H](NC(=O)c1nc[nH]c1C(=O)NCC(=O)OC(C)(C)C)C(=O)OCc1ccccc1	Pf growth 48h inconclusive
COc1ccc(CN2CCN(CCCc3ccccc3)C(CCO)C2)c(OC)c1 (stereo not given)	Pf growth 96h inconclusive
COc1ccccc1CNC(=O)C(NC(=O)c1ccccc1)C(C)C (stereo not given)	Pf growth 48h 13.1µM
CCO[C@H]1OC(C(=O)N2CCN(Cc3ccc4c(c3)OCO4)CC2)=C[C@@H](C)[C@@H]1CCCO	none
COc1ccc(CCNc2oc(COc3ccccc3F)nc2C#N)cc1	Pf growth 96h inconclusive, CHX counter 15
CCOC(=O)c1sc(Nc2nc3c(F)cccc3s2)cc1C	CHX counter 38, Shiga inhibitor 72
O=C(Nc1ccc2c(c1)OCCO2)c1ccc2ccccc2n1	CHX counter 39, Shiga inhibitor 45 (no result: NS1 inh)
CC1Cc2ccccc2N1C(=O)COC(=O)c1ccc(N(C)C)cc1 (stereo not given)	Pf growth 96h inconclusive, Pf growth 48h inconclusive (no result: NS1 inh, CHX counter, Shiga inhibitor)
CCOc1ccc(Oc2ccccc2NC(=O)CCNC(C)=O)cc1	none (no result: NS1 inh)
Cc1ccc(NC(=O)COc2ccccc2)cc1Cl	CHX counter 17, Shiga inhibitor 102, Pf growth 48h inconclusive
CN(C(=O)COC(=O)c1ccc2c(c1)OCCO2)c1ccccc1	none
CN(C)CCCN1C(=O)c2oc3ccccc3c(=O)c2C1c1cccs1 (stereo not given)	CHX counter 22.0, Shiga inhibitor 23.8, Pf growth 48h inconclusive
COc1ccc(NS(=O)(=O)c2cc(NC(=O)c3ccc(=O)[nH]n3)ccc2N2CCOCC2)cc1	Pf growth 96h inconclusive, Pf growth 48h inconclusive (no result: NS1 inh, CHX counter, Shiga inhibitor)
